These results are taken from PubChem BioAssay (NCI).

The panel holds about 83,000 compounds, 20% with a hit somewhere; the sample as a whole holds those more often.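 Growth was measured after 48 h exposure to one concentration of compound in 96-well plates. Values under 10 count as active.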 Values without a mark were called inactive. Active and inactive are the calls of the source.

Among the test systems are T-47D breast; BT-549 breast; MDA-MB-435 melanoma; SW-620 colon; MCF7 breast; HCT-116 colon; HCC-2998 colon; KM12 colon.
What all share (test): NCI-60 one-dose screen, 48 h (100 = growth as untreated, 0 = no growth, -100 = all killed)
Common to all, as to settings: 10 µM unless noted

For the compound `COc1cc(C2C=C(C)N=C3SC=NN32)cc(OC)c1OC` (stereo not given), the growth is 109% in the assay on T-47D breast; 141% in the assay with BT-549 breast; 104% with MDA-MB-435 melanoma; 105% in the assay with SW-620 colon; 98.9% in the assay on MCF7 breast; 111% in the assay on HCT-116 colon. Also, the growth in the assay with HCC-2998 colon is 102%; in the assay with KM12 colon, 107%.

As for `CC(C)N1CCN(c2ccncc2S(=O)(=O)N2CCN(C)CC2)CC1`, the growth with T-47D breast was 96.2%; in the assay with BT-549 breast, 107%; with MDA-MB-435 melanoma, 101%; in the assay on SW-620 colon, 105%; in the assay on MCF7 breast, 94.1%; with HCT-116 colon, 100%. Moreover, the results for the growth in the assay with HCC-2998 colon and with KM12 colon were 106% and 99.1%, respectively.

`CO[C@@]12[C@@H]3NC3CN1C1=C(C(=O)C(N)=C(C)C1=O)[C@@H]2COC(N)=O` (stereo not given in full): the growth in the assay on T-47D breast is 40.8%; in the assay with BT-549 breast, 28.6%; in the assay on MDA-MB-435 melanoma, 34.9%; in the assay with SW-620 colon, 10.4%; in the assay on MCF7 breast, 6.55% (active); with HCT-116 colon, 6.78% (active). Further, in the assay with HCC-2998 colon, the growth was -44.8% (active).

With `O=C1C(Cl)=C(N/N=c2/[nH][nH]/c(=N/NC3=C(Cl)C(=O)c4ccccc4C3=O)c3ccccc23)C(=O)c2ccccc21`, the growth in the assay on T-47D breast is 15.3%; with BT-549 breast, 83.1%; with MDA-MB-435 melanoma it was 102%; with SW-620 colon, 60.6%; in the assay with MCF7 breast it was 54%; with HCT-116 colon, 61.8%. In addition, the growth in the assay on HCC-2998 colon is 93.9%; with KM12 colon, 18.5%.

Regarding `COS(=O)(=O)CCN(CCOS(C)(=O)=O)S(C)(=O)=O`, the growth was 98% with T-47D breast; 97.5% in the assay on BT-549 breast; 108% in the assay with MDA-MB-435 melanoma; 107% in the assay on SW-620 colon; 96% in the assay with MCF7 breast; 100% in the assay on HCT-116 colon. Moreover, the growth was 98% in the assay with HCC-2998 colon and 105% in the assay on KM12 colon.

For `COc1cc2nccc(Oc3ccc(NC(=O)C4(C(=O)Nc5ccc(F)cc5)CC4)cc3)c2cc1OC(=O)c1ccc(N)cc1`, the growth in the assay with T-47D breast is 19.5%; in the assay on BT-549 breast, 36.1%; with MDA-MB-435 melanoma it was 33.2%; in the assay with SW-620 colon it was 33.5%; with MCF7 breast, 23.8%; with HCT-116 colon, 23.1%. Besides, the growth with HCC-2998 colon was 25.8%; in the assay on KM12 colon, 12.3%.

Consider `COc1cc2cc(C(=O)Nc3ccccc3)c(N)nc2cc1OC`, for which the growth with T-47D breast is -28% (active); in the assay with BT-549 breast, 69.9%; with MDA-MB-435 melanoma, -84.2% (active); with SW-620 colon, -68% (active); in the assay on MCF7 breast, -88.4% (active); in the assay with HCT-116 colon it was -80.2% (active). For the same compound, the results for the growth in the assay on HCC-2998 colon and with KM12 colon were -83.4% (active) and -52% (active), respectively.

As for `O=c1c2sc3ccccc3c2nnn1-c1ccc(F)c(Cl)c1`, the growth is 45.9% with T-47D breast; 81.6% in the assay on BT-549 breast; 72.3% in the assay with MDA-MB-435 melanoma; 62.3% in the assay with SW-620 colon; 63.9% in the assay on MCF7 breast; 19.9% in the assay with HCT-116 colon. Further, the growth with HCC-2998 colon was 68.7%.

As to `COc1ccc(-c2[nH]nc(N)c2-c2cc(OC)c(OC)c(OC)c2)cc1`, the growth is 52.8% with T-47D breast; 3.37% (active) in the assay on BT-549 breast; -69.2% (active) in the assay with MDA-MB-435 melanoma; 23% in the assay on SW-620 colon; 16.3% in the assay with MCF7 breast; 6.24% (active) in the assay with HCT-116 colon. For the same compound, the growth in the assay with HCC-2998 colon was 1.36% (active); in the assay with KM12 colon it was 3.55% (active).

On to `COc1ccc(/C=C2\Cc3c(Br)cccc3C2=O)c(OC)c1`, for which the growth with T-47D breast is 77.3%; in the assay on BT-549 breast, 69.6%; in the assay on MDA-MB-435 melanoma it was 7.83% (active); in the assay with SW-620 colon it was 43.2%; in the assay on MCF7 breast, 55.6%; with HCT-116 colon, 15%. The values for the growth with HCC-2998 colon and in the assay with KM12 colon were 84.1% and 46.8%, respectively.

Regarding `Nc1nc(N)c2c(n1)NC(c1sc(Cl)nc1Cl)CC(c1ccc3c(c1)OCO3)=N2` (stereo not given), the growth in the assay with T-47D breast was 39.1%; with BT-549 breast it was 27.2%; with MDA-MB-435 melanoma it was -9.34% (active); in the assay with SW-620 colon it was 13.2%; in the assay with MCF7 breast it was 26.2%; in the assay on HCT-116 colon, 20.1%. Further, the values for the growth with HCC-2998 colon and in the assay with KM12 colon were 61.2% and 34.2%, respectively.

On to `CCCN(CCC)CC(O)COc1ccccc1C(=O)Nc1ccccc1` (stereo not given), for which the growth was 97.1% in the assay with T-47D breast; 87.1% in the assay with BT-549 breast; -21.1% (active) in the assay on MDA-MB-435 melanoma; 36.9% with SW-620 colon; 79.9% with MCF7 breast; 50.6% in the assay on HCT-116 colon. Also, the results for the growth with HCC-2998 colon and in the assay on KM12 colon were 79.6% and 48.3%, respectively.

Take `CCCCCCCCCCCCCCCc1cc(O)ccc1[N+](=O)[O-]`: the growth is 61.2% in the assay on T-47D breast; 76.4% in the assay with BT-549 breast; 96.8% in the assay on MDA-MB-435 melanoma; 93.1% in the assay on SW-620 colon; 66% with MCF7 breast; 64.7% in the assay with HCT-116 colon. Further, the figures for the growth in the assay with HCC-2998 colon and in the assay with KM12 colon were 104% and 89.3%, respectively.

In the case of `Fc1ccc2nc(-c3ccc(-c4noc(-c5ccc(Cl)cc5)n4)cc3)[nH]c2c1`, the growth with T-47D breast was 92.9%; in the assay with BT-549 breast it was 93.9%; in the assay with MDA-MB-435 melanoma it was 105%; with SW-620 colon, 107%; with MCF7 breast, 105%; with HCT-116 colon it was 95.6%. The growth in the assay with HCC-2998 colon is 106%; in the assay with KM12 colon it was 93.1%.

As to `CC(C)(C)NC(=O)C(OC(=O)C1CCc2cc(F)ccc2O1)c1ccccc1Cl` (stereo not given), the growth with T-47D breast was 86.8%; in the assay on BT-549 breast it was 107%; in the assay on MDA-MB-435 melanoma, 106%; with SW-620 colon, 99.7%; in the assay on MCF7 breast, 97.8%; in the assay on HCT-116 colon, 93.9%. The growth in the assay on HCC-2998 colon was 102%.

For `CCCCCCCCCCCCCCC(C(=O)OCC)C(=O)OCC`, the growth in the assay on T-47D breast is 101%; in the assay with BT-549 breast it was 104%; in the assay with MDA-MB-435 melanoma, 96.1%; in the assay on SW-620 colon, 107%; in the assay with MCF7 breast, 98.5%; with HCT-116 colon it was 109%. For the same compound, the growth in the assay with HCC-2998 colon was 106%; with KM12 colon, 108%.
